In assay [1] the target is Luciferin 4-monooxygenase (Photinus pyralis) (UniProt P08659). The experiment in a line: qHTS assay to identify small molecule inhibitors of firefly luciferase (AID 1224835). Note: nearly all actives have a fitted effect of over 25% in size. Note: potency is the fitted concentration of half-maximal effect. In a few lines: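 Quantitative HTS format; KM concentrations of both substrates. Purified P. pyralis FLuc activity quantified from luminescence images.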
The nature of assay [2]: qHTS assay to identify small molecule antagonists of the estrogen related receptor signaling pathway with the pleiotropic PPARgamma coactivator (PGC) from Tox21 10K library - cell viability counter screen (AID 1224840; active = well fitted cell-killing curve with a large enough effect in the repeat runs, not every such curve was filed as active; note: nearly all actives have a fitted effect of over 40% in size; note: potency is the fitted concentration of half-maximal effect). The procedure, abridged: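 Step one, plate 2,000 PGC/ERR cells per well; step two, incubate 6 h at 37 C/5% CO2; step three, pin-transfer compounds; step four, incubate 17.5 h; step five, add CellTiter-Fluor and read fluorescence after 30 min.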
On the technique in general: qHTS replaces the single test concentration by a dilution series.

A short description of assay [3]: qHTS assay to identify small molecule antagonists of the estrogen related receptor signaling pathway with the pleiotropic PPARgamma coactivator (PGC) from Tox21 10K library (AID 1224841; call rule not given here; note: actives are mostly falling curves and most rising ones were filed inactive; nearly all actives have a fitted effect of over 50% in size; note: potency is the fitted concentration of half-maximal effect). In a few lines: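 Antagonism in this quantitative HTS is taken from loss of luciferase signal in PGC/ERR cells. Cells (2,000/well) are treated with compounds in DMSO after a 6 h settling period and read by One-Glo luminescence after 18 h.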

A short description of assay [4]: qHTS assay to identify small molecule agonists of the estrogen related receptor signaling pathway with the pleiotropic PPARgamma coactivator (PGC) from Tox21 10K library (AID 1224842). Note: nearly all actives have a fitted effect of over 15% in size. Note: potency is the fitted concentration of half-maximal effect. In a few lines: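 PGC/ERR reporter cells (NTP line) were seeded 2,000 per well, rested 6 h at 37 C/5% CO2, then pin-dosed with compounds in DMSO for 18 h at 37 C; luciferase read by One-Glo luminescence after 30 min at room temperature.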

Assay [5] addresses Thyrotropin receptor (Homo sapiens) (UniProt P16473). As to the kind of experiment: qHTS assay to identify small molecule agonists of the thyroid stimulating hormone receptor (TSHR) signaling pathway (AID 1224843; calls by dose curve; note: nearly all actives have a fitted effect of over 45% in size; note: potency is the fitted concentration of half-maximal effect). The procedure, abridged:
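Cell line HEK293 with TSHR; density 800/well. Exposure 30 min RT. Readout HTRF cAMP (cAMP-d2/anti-cAMP-cryptate), 1 h RT before reading.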

A short description of assay [6]: qHTS assay to identify small molecule agonists of the constitutive androstane receptor (CAR) signaling pathway - cell viability counter screen (AID 1224836). Note: series mostly up to about 92 µM; nearly all actives have a fitted effect of over 45% in size. The procedure, abridged:
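HepG2-CYP2B6-hCAR, 2500 cells/well, 4 h pre-incubation; cpd 15 conc + PK11195 0.75 uM final; 23 h, 37 C/5% CO2; CellTiter-Fluor, fluorescence.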

Assay [7] is described as follows: qHTS assay to identify small molecule antagonists of the constitutive androstane receptor (CAR) signaling pathway - cell viability counter screen (AID 1224837). Note: nearly all actives have a fitted effect of over 45% in size. Note: potency is the fitted concentration of half-maximal effect. The procedure, abridged:
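Multiplexed cytotoxicity read-out for the CAR antagonist screen: double-stable HepG2-CYP2B6-hCAR cells co-treated with 50 nM CITCO (final) and compound over 15 concentrations, incubated 23 hr, then assessed by CellTiter-Fluor fluorescence.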

The target in assay [8] is Nuclear receptor subfamily 1 group I member 3 (Homo sapiens) (UniProt Q14994). As to the kind of experiment: qHTS assay to identify small molecule antagonists of the constitutive androstane receptor (CAR) signaling pathway (AID 1224838). Note: nearly all actives have a fitted effect of over 40% in size. Note: potency is the fitted concentration of half-maximal effect. In a few lines:
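Compounds were titrated across 15 concentrations onto HepG2 cells double-stably expressing hCAR and a CYP2B6-2.2kb reporter, together with 50 nM CITCO (final). After 24 h at 37 C, luciferase activity was measured by luminescence.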

The target is the same in assay [9]. As to the kind of experiment: qHTS assay to identify small molecule agonists of the constitutive androstane receptor (CAR) signaling pathway (AID 1224839). Note: nearly all actives have a fitted effect of over 15% in size. Note: potency is the fitted concentration of half-maximal effect. The procedure, abridged: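 HepG2-CYP2B6-hCAR cells, 2500/well, 4 h pre-incubation; compounds 15 conc.; PK11195 0.75 uM final; 24 h, 37 C/5% CO2; ONE-Glo luciferase read.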
Assay [10] in a line: qHTS assay to identify small molecule antagonists of the estrogen related receptor (ERR) signaling pathway from Tox21 library - cell viability counter screen (AID 1224834). Note: nearly all actives have a fitted effect of over 30% in size. Note: potency is the fitted concentration of half-maximal effect. In a few lines: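 Cytotoxicity of test substances is gauged in the same ERR cells used for the antagonist screen, after 17.5 h of compound treatment at 37 C, by CellTiter-Fluor fluorescence measured after 30 min.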

For 34 molecules, Potency results are on record in PubChem BioAssay (Tox21).

Results filed as inconclusive are left out. Active and inactive are the calls of the source. Unless noted, calls come from the whole dose curve; as a rule, active = well fitted curve in the direction sought with a large enough effect in the repeat runs; inconclusive = weak or mixed curves; inactive = no such curve, though single readings can be large; an effect the other way counts as inactive or inconclusive.

Sequence of Nuclear receptor subfamily 1 group I member 3 (Homo sapiens) (Q14994 whole entry, looked up): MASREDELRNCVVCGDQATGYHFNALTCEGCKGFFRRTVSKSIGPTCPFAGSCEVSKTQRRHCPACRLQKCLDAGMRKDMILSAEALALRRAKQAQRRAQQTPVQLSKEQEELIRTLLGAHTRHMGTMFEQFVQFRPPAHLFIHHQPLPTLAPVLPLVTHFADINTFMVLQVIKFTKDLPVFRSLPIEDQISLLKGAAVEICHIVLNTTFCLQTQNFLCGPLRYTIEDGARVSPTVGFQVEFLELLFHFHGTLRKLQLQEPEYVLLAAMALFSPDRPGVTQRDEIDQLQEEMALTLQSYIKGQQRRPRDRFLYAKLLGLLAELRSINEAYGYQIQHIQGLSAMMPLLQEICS
Sequence of Luciferin 4-monooxygenase (Photinus pyralis) (P08659 whole entry, looked up): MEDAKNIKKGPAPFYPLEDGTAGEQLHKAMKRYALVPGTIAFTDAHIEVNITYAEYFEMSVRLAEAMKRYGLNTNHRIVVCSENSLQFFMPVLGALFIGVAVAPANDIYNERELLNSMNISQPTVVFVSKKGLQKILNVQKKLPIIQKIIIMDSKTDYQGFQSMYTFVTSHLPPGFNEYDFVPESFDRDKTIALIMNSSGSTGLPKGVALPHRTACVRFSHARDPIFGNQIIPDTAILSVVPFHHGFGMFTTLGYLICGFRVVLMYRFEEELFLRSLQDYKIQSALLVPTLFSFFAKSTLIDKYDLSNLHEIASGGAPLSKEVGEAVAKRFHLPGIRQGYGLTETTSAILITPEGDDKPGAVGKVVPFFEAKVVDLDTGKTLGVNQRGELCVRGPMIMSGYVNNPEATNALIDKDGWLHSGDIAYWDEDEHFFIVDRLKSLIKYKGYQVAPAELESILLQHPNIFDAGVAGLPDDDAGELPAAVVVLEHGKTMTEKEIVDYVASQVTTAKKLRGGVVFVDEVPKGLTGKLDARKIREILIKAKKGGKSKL
Sequence of Thyrotropin receptor (Homo sapiens) (P16473 whole entry, looked up): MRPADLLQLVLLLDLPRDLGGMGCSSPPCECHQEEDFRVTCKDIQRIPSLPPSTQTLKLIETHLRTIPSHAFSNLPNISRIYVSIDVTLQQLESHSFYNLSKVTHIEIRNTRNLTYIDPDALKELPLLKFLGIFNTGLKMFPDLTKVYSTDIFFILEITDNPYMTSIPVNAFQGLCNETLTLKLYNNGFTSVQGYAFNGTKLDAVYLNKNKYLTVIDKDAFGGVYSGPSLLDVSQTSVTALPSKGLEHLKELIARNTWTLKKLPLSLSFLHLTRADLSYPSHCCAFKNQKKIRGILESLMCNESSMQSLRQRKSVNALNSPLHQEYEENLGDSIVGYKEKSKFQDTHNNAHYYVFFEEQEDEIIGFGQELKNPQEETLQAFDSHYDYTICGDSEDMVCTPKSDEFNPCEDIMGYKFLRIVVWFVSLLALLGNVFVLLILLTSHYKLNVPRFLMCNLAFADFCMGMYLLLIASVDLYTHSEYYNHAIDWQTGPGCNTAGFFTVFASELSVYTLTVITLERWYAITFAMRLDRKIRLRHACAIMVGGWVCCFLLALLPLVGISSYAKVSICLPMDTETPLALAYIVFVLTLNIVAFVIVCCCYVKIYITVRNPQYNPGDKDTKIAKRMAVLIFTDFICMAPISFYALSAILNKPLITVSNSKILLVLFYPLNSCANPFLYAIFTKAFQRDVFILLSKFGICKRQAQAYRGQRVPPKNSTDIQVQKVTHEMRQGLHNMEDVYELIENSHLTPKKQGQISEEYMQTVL

As for `Oc1ccc(Cl)c2cccnc12`, the Potency result in assay [1], in [2], in assay [4] and in assay [5] was “inactive” each time. In addition, the Potency in assay [3] is 4.73 µM (active).
Regarding `CC(C)Nc1cccnc1N1CCN(C(=O)c2cc3cc(NS(C)(=O)=O)ccc3[nH]2)CC1`, the Potency result in assay [1], in assay [6], in assay [7], in assay [8], in [9] and in assay [2] was “inactive” throughout. For the same molecule, the Potency entry in assay [3], in assay [4] and in [5] was “inactive” each time.
On to `CS(=O)(=O)c1ccc(-c2cn3ccccc3n2)cc1`, for which the Potency entry in assay [10], in assay [6], in [8], in assay [2], in assay [3] and in [5] was “inactive” throughout. In addition, the Potency in assay [9] is 2.11 µM (active).
On to `O=C1Cc2ccccc2N1c1c(Cl)cccc1Cl`, for which the Potency entry in [1], in [6], in assay [7], in assay [8], in assay [2] and in [3] was “inactive” in each case. Moreover, the Potency result in assay [4] was “inactive”. Moreover, the Potency in assay [9] was 30.6 µM (active).
With `O=C(CCc1ccc(O)cc1)c1c(O)cc(O)cc1O`, the Potency in assay [1] was 72.6 µM (active). For the same molecule, the Potency result in [6], in assay [7], in [3], in [4] and in [5] was “inactive” each time.
With `CN(C(=O)CN(CCO)CC(=O)N(C)C(C)(C)Cc1ccccc1)C(C)(C)Cc1ccccc1`, the Potency result in [1], in assay [6], in assay [7], in assay [8], in assay [9] and in assay [2] was “inactive” throughout. The Potency result in assay [3] and in assay [4] was “inactive” in each case.
Consider `O=[N+]([O-])c1ccc(O/N=C/c2cc(Br)c(O)c(Br)c2)c([N+](=O)[O-])c1`, for which the results for the Potency in assay [10], in assay [7] and in [2] were 30.5 µM (active), 34.2 µM (active) and 48.3 µM (active), respectively. For the same molecule, the Potency result in [8] and in assay [5] was “inactive” in each case.
Turning to `CC(=O)[C@H]1[C@H](C#N)C[C@H]2[C@@H]3CC=C4C[C@@H](O)CC[C@]4(C)[C@H]3CC[C@@]21C`, the Potency entry in assay [1], in [6], in assay [7], in [2], in [3] and in assay [4] was “inactive” each time.
With `C=CC(=O)OCC1CC2CC1C1CCC(COC(=O)C=C)C21` (stereo not given), the Potency result in assay [1], in [6], in [7], in assay [8], in assay [9] and in [5] was “inactive” throughout. Besides, the Potency in [2] is 68.6 µM (active).
With `CN1CC(=O)N2[C@H](c3ccc4c(c3)OCO4)c3[nH]c4ccccc4c3C[C@@H]2C1=O`, the Potency result in assay [1], in [6], in assay [7], in [8], in [9] and in [2] was “inactive” each time. Also, the Potency result in assay [5] is “inactive”.
Turning to `CC1=Nc2ccc3ccccc3c2C1(C)C`, the Potency entry in assay [10], in assay [6], in assay [2], in assay [4] and in assay [5] was “inactive” throughout.
With `COC(=O)[C@H]1[C@H]2C[C@@H]3c4[nH]c5cc(OC)ccc5c4CCN3C[C@H]2C[C@@H](OC(=O)/C=C/c2ccc(O)c(OC)c2)[C@@H]1OC`, the Potency entry in [1], in assay [6], in assay [7], in assay [8], in [9] and in assay [2] was “inactive” in each case. For the same molecule, the Potency result in assay [4] is “inactive”.
In the case of `NC1[C@H]2CN(c3nc4c(cc3F)c(=O)c(C(=O)O)cn4-c3ccc(F)cc3F)C[C@@H]12` (stereo not given in full), the Potency result in assay [1], in [6], in [8], in [2], in assay [3] and in [5] was “inactive” each time.
As for `CCOC(=O)[C@H](CCc1ccccc1)N[C@@H](C)C(=O)N(CC(=O)O)C1Cc2ccccc2C1`, the Potency result in assay [1], in assay [6], in [7] and in assay [2] was “inactive” throughout.
As to `COC(=O)C1=C(C)NC(C)=C(C(=O)O[C@@H]2CCCN(Cc3ccccc3)C2)[C@@H]1c1cccc([N+](=O)[O-])c1`, the Potency result in [1], in assay [6], in assay [8], in assay [9], in [2] and in [4] was “inactive” each time. Also, in [5], the Potency entry is “inactive”.
Turning to `O=[N+]([O-])c1ccc(Nc2ccc(Nc3ccccc3)c(S(=O)(=O)O)c2)c([N+](=O)[O-])c1`, the Potency result in [1], in [8], in assay [9], in assay [2] and in assay [5] was “inactive” each time.
For `COc1ccccc1NC(=O)c1cc2ccccc2cc1O`, the Potency was 17.8 µM (active) in assay [1], 17.2 µM (active) in [9] and 15.4 µM (active) in assay [3]. Also, the Potency entry in assay [6], in [7], in [8], in assay [2], in assay [4] and in assay [5] was “inactive” in each case.
Take `CCOC(=O)c1ccccc1C(=C1C=C(Br)C(=O)C(Br)=C1)c1cc(Br)c(O)c(Br)c1`: the Potency in assay [1] was 66.8 µM (active); in [3] it was 51.3 µM (active). In addition, the Potency result in [6], in assay [7], in assay [4] and in assay [5] was “inactive” each time.
Turning to `CC(C)(O)c1ccc(CNC(=O)c2cccnc2Oc2ccc3nonc3c2)cc1`, the Potency result in assay [1], in [6], in assay [7], in [8], in [4] and in [5] was “inactive” in each case. For the same molecule, the Potency in assay [9] is 24.3 µM (active).
Turning to `CCOc1ccc(Cc2nccc3cc(OCC)c(OCC)cc23)cc1OCC`, the Potency entry in assay [1], in assay [6], in assay [8], in assay [9], in assay [2] and in assay [5] was “inactive” each time.
With `Oc1cccc(O)c1O`, the Potency result in assay [1], in assay [7], in [8], in [9], in assay [2] and in assay [3] was “inactive” each time. Besides, the Potency in [4] was 8.56 µM (active).
Consider `O=c1c(O)c(-c2ccc(O)cc2)oc2cc(O)cc(O)c12`, for which the Potency result in [6], in assay [7], in assay [8], in assay [2], in [3] and in assay [4] was “inactive” in each case. The Potency entry in [5] was “inactive”. In addition, in assay [9], the Potency is 36.8 µM (active).
For the molecule `C/C=C(/C(=C/C)c1ccc(O)cc1)c1ccc(O)cc1`, the Potency result in assay [1], in [6], in [8], in [9], in assay [2] and in assay [5] was “inactive” each time.
Regarding `OC[C@H]1O[C@@H](n2cnc3c(=S)nc[nH]c32)[C@H](O)[C@@H]1O`, the Potency entry in assay [1], in [9], in assay [2], in [3], in assay [4] and in assay [5] was “inactive” in each case. Further, the Potency in assay [8] was 1.88 µM (active).
For `O=Cc1c2ccccc2c(Cl)c2ccccc12`, the Potency result in assay [1], in assay [6] and in [4] was “inactive” each time. Besides, the Potency in [3] is 13.3 µM (active).
Consider `Clc1ccc(Nc2nnc(Cc3ccncc3)c3ccccc23)cc1`, for which the Potency entry in [8], in [2], in assay [4] and in assay [5] was “inactive” each time. The figures for the Potency in assay [9] and in [3] were 7.5 µM (active) and 13.3 µM (active), respectively.
In the case of `c1cc(N(CC2CO2)CC2CO2)ccc1Cc1ccc(N(CC2CO2)CC2CO2)cc1` (stereo not given), the Potency in [10] is 43.3 µM (active); in [2], 30.6 µM (active); in assay [3], 27.3 µM (active). The Potency entry in [9] and in assay [4] was “inactive” in each case.
With `COc1cc(N)c(Cl)cc1C(=O)NC1CCN(CCCOc2ccc(F)cc2)CC1OC` (stereo not given), the Potency entry in [1], in [6], in assay [7], in assay [4] and in assay [5] was “inactive” each time.
For `CC(C)C(O)(c1ccc(OC(F)(F)F)cc1)c1cncnc1` (stereo not given), the Potency entry in [10], in [6], in assay [7], in assay [8], in [9] and in assay [2] was “inactive” each time. For the same molecule, the Potency in [5] is 48.4 µM (active).
Regarding `COc1ccccc1N1CCN(CCCCNC(=O)c2ccc(-c3ccc(C(C)=O)cc3)cc2)CC1`, the Potency entry in assay [1], in assay [6], in assay [2] and in [5] was “inactive” throughout.
As for `COc1ccccc1N1CCN(CC(O)COc2cccc3ccccc23)CC1` (stereo not given), the Potency entry in assay [1], in assay [6], in assay [8], in [9], in assay [2] and in assay [5] was “inactive” in each case.
On to `O=C1c2ccccc2C(=O)C1(O)O`, for which the Potency entry in assay [1], in assay [9], in [2], in assay [3] and in [4] was “inactive” throughout.
With `CCOc1cccc(-n2cc(C(=O)N3CCN(c4cc(C(=O)O)c5ccccc5c4)CC3)nc2-c2ccc(C)cc2)c1`, the Potency entry in assay [1], in [6], in [7], in assay [8], in assay [9] and in assay [4] was “inactive” throughout.
Regarding `COc1cc(C(=O)NCCCCCC(=O)O)cc(OC)c1OC`, the Potency entry in [1], in assay [6], in assay [7], in assay [8], in [9] and in assay [2] was “inactive” each time. Moreover, the Potency entry in assay [3], in assay [4] and in assay [5] was “inactive” each time.
